In PubChem BioAssay (NCATS):
Records with an inconclusive call do not appear. Values without a mark were called inactive. Active and inactive are the calls of the source. Calls come from the whole dose curve; as a rule, active = well fitted inhibition curve with a large enough effect; inconclusive = small, poorly fitted or top-dose-only effect; inactive = flat fitted curve, though single readings scatter.

test system: CP286; experiment: qHTS profiling for inhibitors of Plasmodium falciparum proliferation (AID 504749); note: nearly all actives have a fitted effect of over 60% in size;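 for activity, negative = inhibition: 0% = DMSO vehicle and full inhibition = artemisinin control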; conditions: P. falciparum in erythrocytes, SYBR Green DNA, 72 h; series mostly up to 28.7 µM; activity, negative = inhibition: at the top concentration
In short: (§1)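 Quantitative HTS: compounds pinned into medium, infected erythrocytes added (0.3% parasitemia, 2.5% hematocrit), 72 h culture at 37 C under 5% CO2. Saponin/Triton lysis with SYBR Green I, overnight RT, then fluorescence read.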
Potency is the fitted concentration of half-maximal effect.

Structure (SMILES) | activity, negative = inhibition | Potency
COc1cc(S(C)=O)ccc1-c1nc2ncccc2[nH]1 (stereo not given) | -0.0521% | 
CCOc1ccc(S(=O)(=O)O)c2cccnc12 | 0.267% | 
NC(=S)NS(=O)(=O)c1ccc(N)cc1 | 0.426% | 
C[C@]12CC[C@@H]3c4ccc(OC(=O)c5ccccc5)cc4CC[C@H]3[C@@H]1CC[C@@H]2O |  | 12.6 µM (active)
CC(CCc1ccc(O)cc1)NCC(O)c1ccc(O)cc1 (stereo not given) | -0.623% | 
FC(F)(F)C(F)(F)C(F)(F)C(F)(F)C(F)(F)C(F)(F)F | -3.07% | 
CN(C)CCOc1ccc(/C(=C(/CCCl)c2ccccc2)c2ccccc2)cc1 | -5.56% | 
CNC(=O)OCc1cccc(COC(=O)NC)n1 | 0.748% | 
NCC[C@H](O)C(=O)N[C@@H]1C[C@H](N)[C@@H](O[C@H]2O[C@H](CN)[C@@H](O)[C@H](O)[C@H]2O)[C@H](O)[C@H]1O[C@H]1O[C@H](CO)[C@@H](O)[C@H](N)[C@H]1O | -1.48% | 
NC(N)=O | 0.178% | 
CC1CCCCN1CCCOC(=O)c1ccccc1 (stereo not given) | -8.35% | 
COC(=O)CCC[N+](C)(C)C | -0.726% | 
COC(=O)CC[C@H](N)C(=O)O | -0.605% | 
O=C(OCc1ccccc1)c1ccc(O)cc1 | -0.86% | 
CC(C)(CO)[C@@H](O)C(=O)NCCC(=O)NCCSSCCNC(=O)CCNC(=O)[C@H](O)C(C)(C)CO | 0.976% | 
COC(=O)c1ccccc1O | 0.242% | 
OC[C@H]1O[C@@](CO)(O[C@H]2O[C@H](CO)[C@@H](O)[C@H](O)[C@H]2O)[C@@H](O)[C@@H]1O | -0.523% | 
Nc1nccs1 | 0.402% | 
c1ccc2ccccc2c1 | 0.878% | 
O=S(=O)(O)CCCS(=O)(=O)O | 0.933% | 

Structure (SMILES) | activity, negative = inhibition | Potency
O=C1c2ccccc2C(=O)c2c1ccc(O)c2O | 0.119% | 
O=C(NNCNNC(=O)c1ccncc1)c1ccncc1 | -0.381% | 
[O]=[Bi][O]C(=O)[O][Bi]=[O] | -0.358% | 
C=CCN1CCCC1CNC(=O)c1cc(S(N)(=O)=O)cc(OC)c1OC (stereo not given) | -5.44% | 
CC(C)[C@H](N)C(=O)OCC(CO)OCn1cnc2c(=O)[nH]c(N)nc21 (stereo not given in full) | -5.94% | 
CCCCCCCCCCCCCCCCCC(=O)OC[C@@H](O)[C@H]1OC[C@H](O)[C@H]1O | 0.0891% | 
CC(=O)[C@H]1CC[C@H]2[C@@H]3C=CC4=CC(=O)CC[C@@]4(C)[C@H]3CC[C@]12C | -0.316% [at 12.8 µM] | 
CCCC(=O)O | 0.0902% | 
CC1(C)S[C@@H]2[C@H](NC(=O)C3(N)CCCCC3)C(=O)N2[C@H]1C(=O)O | -8.51% | 
CCCCCCCCCCCC(=O)OCC(O)CO (stereo not given) | -0.119% | 
CCOc1ccc(NC(=S)Nc2ccc(OCC)cc2)cc1 | 3.01% | 
C[C@H](CCC(=O)O)[C@H]1CC[C@H]2[C@@H]3CC[C@@H]4C[C@H](O)CC[C@]4(C)[C@H]3C[C@H](O)[C@]12C | 0.0624% | 
CC(C)(COP(=O)(O)OP(=O)(O)OC[C@H]1O[C@@H](n2cnc3c(N)ncnc32)[C@H](O)[C@@H]1OP(=O)(O)O)C(O)C(=O)NCCC(=O)NCCS (stereo not given in full) | 0.0984% | 
O=C(CCCCCCCCCCCCC1CCCC1)Nc1ccc(S(=O)(=O)c2ccc(NC(=O)CCCCCCCCCCCCC3CCCC3)cc2)cc1 | 0.128% | 
Nc1nc(=O)n([C@@H]2CS[C@H](CO)O2)cc1F | -2.51% | 
O=C(O)CCC/C=C\C[C@@H]1[C@@H](/C=C/[C@@H](O)COc2cccc(C(F)(F)F)c2)[C@H](O)C[C@@H]1O | -1.95% | 
Cc1c(Cl)cccc1Nc1ncccc1C(=O)O | 0.12% | 
CC(C)=CCC/C(C)=C/CC/C(C)=C/CC/C=C(\C)CC/C=C(\C)CCC=C(C)C | -1.92% | 
CC(=O)Nc1ccc(OC(C)=O)cc1 | -0.604% | 
CC(=O)N[C@@H]1C(O[C@H]2O[C@H](C(=O)O)C(O)[C@H](O)[C@H]2O)[C@H](O)[C@@H](CO)O[C@H]1O[C@@H]1C(C(=O)O)O[C@@H](O[C@H]2[C@H](O)[C@@H](CO)OC(O)[C@@H]2NC(C)=O)[C@H](O)[C@H]1O (stereo not given in full) | 0.202% | 

test system: CP291; experiment: as above; conditions: P. falciparum in erythrocytes, SYBR Green DNA, 72 h; series mostly up to 28.7 µM; activity, negative = inhibition: at the top concentration
In short: as §1

Structure (SMILES) | activity, negative = inhibition
COc1cc(S(C)=O)ccc1-c1nc2ncccc2[nH]1 (stereo not given) | -0.714%
CCOc1ccc(S(=O)(=O)O)c2cccnc12 | -1.6%
NC(=S)NS(=O)(=O)c1ccc(N)cc1 | 0.115%
C[C@]12CC[C@@H]3c4ccc(OC(=O)c5ccccc5)cc4CC[C@H]3[C@@H]1CC[C@@H]2O | -10.3%
CC(CCc1ccc(O)cc1)NCC(O)c1ccc(O)cc1 (stereo not given) | -5.74%
FC(F)(F)C(F)(F)C(F)(F)C(F)(F)C(F)(F)C(F)(F)F | -3.4%
CN(C)CCOc1ccc(/C(=C(/CCCl)c2ccccc2)c2ccccc2)cc1 | -8.89%
CNC(=O)OCc1cccc(COC(=O)NC)n1 | 1.33%
NCC[C@H](O)C(=O)N[C@@H]1C[C@H](N)[C@@H](O[C@H]2O[C@H](CN)[C@@H](O)[C@H](O)[C@H]2O)[C@H](O)[C@H]1O[C@H]1O[C@H](CO)[C@@H](O)[C@H](N)[C@H]1O | 0.0222%
NC(N)=O | -2.01%
CC1CCCCN1CCCOC(=O)c1ccccc1 (stereo not given) | -4.12%
COC(=O)CCC[N+](C)(C)C | -0.234%
COC(=O)CC[C@H](N)C(=O)O | -0.692%
O=C(OCc1ccccc1)c1ccc(O)cc1 | 4.98%
CC(C)(CO)[C@@H](O)C(=O)NCCC(=O)NCCSSCCNC(=O)CCNC(=O)[C@H](O)C(C)(C)CO | -0.292%
COC(=O)c1ccccc1O | 0.542%
OC[C@H]1O[C@@](CO)(O[C@H]2O[C@H](CO)[C@@H](O)[C@H](O)[C@H]2O)[C@@H](O)[C@@H]1O | -2.36%
Nc1nccs1 | -1.25%
c1ccc2ccccc2c1 | -2.77%
O=S(=O)(O)CCCS(=O)(=O)O | -0.111%

Structure (SMILES) | activity, negative = inhibition
O=C1c2ccccc2C(=O)c2c1ccc(O)c2O | 0.438%
O=C(NNCNNC(=O)c1ccncc1)c1ccncc1 | 7.42%
[O]=[Bi][O]C(=O)[O][Bi]=[O] | -4.5%
C=CCN1CCCC1CNC(=O)c1cc(S(N)(=O)=O)cc(OC)c1OC (stereo not given) | -0.492%
CC(C)[C@H](N)C(=O)OCC(CO)OCn1cnc2c(=O)[nH]c(N)nc21 (stereo not given in full) | 1.55%
CCCCCCCCCCCCCCCCCC(=O)OC[C@@H](O)[C@H]1OC[C@H](O)[C@H]1O | 0.682%
CC(=O)[C@H]1CC[C@H]2[C@@H]3C=CC4=CC(=O)CC[C@@]4(C)[C@H]3CC[C@]12C | -0.741% [at 12.8 µM]
CCCC(=O)O | 0.566%
CC1(C)S[C@@H]2[C@H](NC(=O)C3(N)CCCCC3)C(=O)N2[C@H]1C(=O)O | -0.287%
CCCCCCCCCCCC(=O)OCC(O)CO (stereo not given) | -3.79%
CCOc1ccc(NC(=S)Nc2ccc(OCC)cc2)cc1 | 2.1%
C[C@H](CCC(=O)O)[C@H]1CC[C@H]2[C@@H]3CC[C@@H]4C[C@H](O)CC[C@]4(C)[C@H]3C[C@H](O)[C@]12C | 2.8%
CC(C)(COP(=O)(O)OP(=O)(O)OC[C@H]1O[C@@H](n2cnc3c(N)ncnc32)[C@H](O)[C@@H]1OP(=O)(O)O)C(O)C(=O)NCCC(=O)NCCS (stereo not given in full) | -6.2%
O=C(CCCCCCCCCCCCC1CCCC1)Nc1ccc(S(=O)(=O)c2ccc(NC(=O)CCCCCCCCCCCCC3CCCC3)cc2)cc1 | -2.26%
Nc1nc(=O)n([C@@H]2CS[C@H](CO)O2)cc1F | -3.91%
O=C(O)CCC/C=C\C[C@@H]1[C@@H](/C=C/[C@@H](O)COc2cccc(C(F)(F)F)c2)[C@H](O)C[C@@H]1O | -1.73%
Cc1c(Cl)cccc1Nc1ncccc1C(=O)O | 2.73%
CC(C)=CCC/C(C)=C/CC/C(C)=C/CC/C=C(\C)CC/C=C(\C)CCC=C(C)C | -3.37%
CC(=O)Nc1ccc(OC(C)=O)cc1 | -5.97%
CC(=O)N[C@@H]1C(O[C@H]2O[C@H](C(=O)O)C(O)[C@H](O)[C@H]2O)[C@H](O)[C@@H](CO)O[C@H]1O[C@@H]1C(C(=O)O)O[C@@H](O[C@H]2[C@H](O)[C@@H](CO)OC(O)[C@@H]2NC(C)=O)[C@H](O)[C@H]1O (stereo not given in full) | 0.265%
